The full list was thinned out, with hits kept by preference. The hit rate among all sequences tested is not known here.
test system: T1, Caupolican (Caup) homeodomain DNA-binding domain; test: PBM E-score (8-mer, recovered from the published 9-mer minima) (E-score (dimensionless, -0.5 to 0.5)); Drosophila protein; higher = stronger relative binding preference, active = 0.31 or more
T1 sequence: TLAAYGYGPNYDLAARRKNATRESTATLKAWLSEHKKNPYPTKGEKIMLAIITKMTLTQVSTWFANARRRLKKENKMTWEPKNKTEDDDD
Summary of the method: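 Caup's homeodomain DNA-binding domain (residues 214-303) was produced by in vitro transcription and translation and applied at 100 nM to custom-designed protein binding microarrays. Each value is an enrichment score giving relative binding preference for a short DNA word; higher means stronger. Published 9-mer scores were the minimum of their two constituent 8-mer scores, and the 8-mer values were recovered from those minima. A cutoff of 0.31 marks candidate binding sequences.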

Row | Sequence | PBM E-score
1 | ACAGTACT | 0.18 (inactive)
2 | GTGTTAAA | 0.246 (inactive)
3 | ATATAACC | 0.0533 (inactive)
4 | GACAACAC | 0.352 (active)
5 | ACCATGTA | ≥ 0.422 (active)
6 | ACGTTATC | 0.0197 (inactive)
7 | AGCCGTTC | -0.195 (inactive)
8 | TAACATCA | 0.305 (inactive)
9 | CGGCCTAC | -0.0509 (inactive)
10 | AGTGTCAC | 0.13 (inactive)
11 | CGTGTAGA | 0.29 (inactive)
12 | ATGTCTTA | 0.284 (inactive)
13 | CCTACACG | 0.18 (inactive)
14 | CTCGCGTA | -0.0439 (inactive)
15 | ACATGAAC | 0.372 (active)
16 | ATTGCGAC | 0.0529 (inactive)
17 | CAACAAGG | 0.338 (active)
18 | AAGTTATA | 0.163 (inactive)
19 | CTGCGTGA | -0.0361 (inactive)
20 | CTGTCACA | 0.167 (inactive)
21 | CACAAACA | 0.24 (inactive)
22 | AACGACAG | 0.164 (inactive)
23 | ACTTGTAC | 0.407 (active)
24 | GAGAACGC | -0.0756 (inactive)
25 | ACCATCAT | 0.0686 (inactive)
26 | AAGCCGGG | -0.179 (inactive)

Row | Sequence | PBM E-score
27 | AATGAACA | 0.317 (active)
28 | AGATCCCT | -0.128 (inactive)
29 | AGACATAT | 0.264 (inactive)
30 | GCAAGAAC | 0.00872 (inactive)
31 | AGGAACAT | 0.339 (active)
32 | CCTATGAA | -0.0468 (inactive)
33 | GTGTAATA | 0.315 (active)
34 | CACACATA | 0.164 (inactive)
35 | CTTCAGTC | -0.0898 (inactive)
36 | ATGTACTA | 0.398 (active)
37 | CTGTGTAC | 0.272 (inactive)
38 | AGATGCAC | -0.00186 (inactive)
39 | TACAACAA | 0.387 (active)
40 | CTGTTTTC | 0.134 (inactive)
41 | AATGAACC | -0.0632 (inactive)
42 | ACATGCAG | 0.294 (inactive)
43 | AAGTACAG | 0.204 (inactive)
44 | AACGATGC | -0.051 (inactive)
45 | GACACAAC | 0.216 (inactive)
46 | ATGTAGAA | 0.281 (inactive)
47 | AGTGTACC | 0.207 (inactive)
48 | CATGTAGG | 0.356 (active)
49 | TAACTACA | 0.348 (active)
50 | ATGTAAAC | 0.36 (active)
51 | CTTGTTCC | ≥ 0.337 (active)
52 | TAAAAAGA | 0.0988 (inactive)

Row | Sequence | PBM E-score
53 | AATAACAC | 0.284 (inactive)
54 | GTAAGAGA | 0.016 (inactive)
55 | CCGGCTCA | -0.123 (inactive)
56 | CCGGGTGC | -0.287 (inactive)
57 | CGTATAGC | -0.0127 (inactive)
58 | CTTTACAC | 0.289 (inactive)
59 | AACGAACA | 0.305 (inactive)
60 | GCCATGCA | -0.0297 (inactive)
61 | CGTGTCAC | 0.334 (active)
62 | TTTGAAAA | 0.105 (inactive)
63 | ACTGCGAA | -0.0547 (inactive)
64 | CTGACAAG | 0.341 (active)
65 | CAACATGA | 0.344 (active)
66 | AGCGTCCA | -0.0936 (inactive)
67 | AGGTAGGA | -0.0302 (inactive)
68 | TCAGTGAA | -0.0554 (inactive)
69 | AGTTGGTG | -0.0391 (inactive)
70 | AAAACTCC | -0.138 (inactive)
71 | GCCGCCCA | -0.275 (inactive)
72 | GTACACAA | 0.338 (active)
73 | ACTTGTGC | 0.0346 (inactive)
74 | AGCTAGTA | 0.108 (inactive)
75 | TGGTACAA | 0.358 (active)
76 | GGAGTGGA | -0.133 (inactive)
77 | ACGCATCC | -0.0982 (inactive)
78 | ATAAACAT | 0.321 (active)

Row | Sequence | PBM E-score
79 | ACACATAT | 0.323 (active)
80 | CACTGCTA | 0.075 (inactive)
81 | AACACACT | 0.256 (inactive)
82 | ATTCAGTG | 0.034 (inactive)
83 | AGTTGTAC | 0.308 (inactive)
84 | ACATGTTC | 0.455 (active)
85 | AGAACATA | 0.318 (active)
86 | CGTCTTGA | -0.0138 (inactive)
87 | ATTTGACC | -0.0206 (inactive)
88 | CCTATGTC | 0.176 (inactive)
89 | GGCGAGTA | -0.0986 (inactive)
90 | GATAATCA | 0.0651 (inactive)
91 | GTTTGTTA | 0.225 (inactive)
92 | CTCGCACA | -0.0236 (inactive)
93 | AATTAAAA | 0.0931 (inactive)
94 | ACAAGTAG | 0.351 (active)
95 | ATAAAGGC | -0.111 (inactive)
96 | GTGAAGGA | -0.0495 (inactive)
97 | ATTGTTAC | 0.307 (inactive)
98 | GGTGTTTA | 0.124 (inactive)
99 | CTATTACC | 0.0284 (inactive)
100 | CGACCGCA | -0.144 (inactive)
101 | GTGGTACA | 0.277 (inactive)
102 | AACCCCCG | -0.284 (inactive)
103 | GACATGTA | 0.477 (active)
104 | AATGTACA | 0.407 (active)

Row | Sequence | PBM E-score
105 | AAGATGGT | 0.109 (inactive)
106 | GCCATGTA | 0.346 (active)
107 | CACCCTAG | -0.0221 (inactive)
108 | CGAACCAC | -0.0921 (inactive)
109 | GATTACTA | 0.184 (inactive)
110 | ATAGATAT | 0.169 (inactive)
111 | ATGTCGTC | 0.28 (inactive)
112 | CCGTGTCA | 0.278 (inactive)
113 | CCGGACAG | 0.0176 (inactive)
114 | GCGACAGA | 0.0849 (inactive)
115 | ACATAAGG | 0.2 (inactive)
116 | CACCTACC | -0.0826 (inactive)
117 | AGTGACAA | 0.255 (inactive)
118 | AATTGTAT | 0.228 (inactive)
119 | CATGTGTC | 0.245 (inactive)
120 | AGTTACAG | 0.189 (inactive)
121 | CCTGTACC | 0.11 (inactive)
122 | CTGTACAA | 0.335 (active)
123 | ATTTGTAA | 0.277 (inactive)
124 | CCTTGCTA | 0.0673 (inactive)
125 | ATGTCGAC | 0.326 (active)
126 | ATCCCATC | -0.00982 (inactive)
127 | ACAGTTTC | 0.0345 (inactive)
128 | CAATTACA | 0.334 (active)
129 | GGGAGTAA | 0.0271 (inactive)
130 | TTCTAGAA | -0.0405 (inactive)

Row | Sequence | PBM E-score
131 | GTGTACCA | 0.308 (inactive)
132 | AAGGCTCA | -0.107 (inactive)
133 | AACATGTC | 0.424 (active)
134 | ACAAGGAA | 0.247 (inactive)
135 | ACACATGA | 0.265 (inactive)
136 | CAGCTACG | -0.101 (inactive)
137 | ACATAACT | 0.291 (inactive)
138 | CGAATAGA | 0.0132 (inactive)
139 | AAATACAG | 0.132 (inactive)
140 | AAATTGGG | -0.0398 (inactive)
141 | AACGTGAG | -0.0335 (inactive)
142 | GCAGTGAC | -0.0444 (inactive)
143 | AGTGCTTG | 0.116 (inactive)
144 | GCTTACAC | 0.169 (inactive)
145 | CCTTGTAG | 0.322 (active)
146 | AACGCCCG | -0.108 (inactive)
147 | GATTCGGC | -0.0366 (inactive)
148 | CTGTCAGA | 0.0887 (inactive)
149 | GTTCGCGA | 0.066 (inactive)
150 | TAGTGTCA | 0.182 (inactive)
151 | AATACATC | 0.294 (inactive)
152 | ATTGTTCA | 0.184 (inactive)
153 | CCTGGCTA | -0.0965 (inactive)

From the supplement of paper PMC3724861
